Assay outcomes deposited in PubChem by National Center for Advancing Translational Sciences (NCATS).
ATXN2 expr inh: ATXN2 expression inhibition. HEK-293 ATXN2-luciferase reporter, luminescence, 24 h. Potency, µM (highest dose often 57 µM), most hits filed as inhibitors. 0.72% of 360,000 active. AID 1745845; note: nearly all actives have a fitted effect of over 55% in size
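qHTS (up to 57 uM final) was run with 24 h compound exposure of reporter cells at 37 °C. Each well was multiplexed: SteadyGlo luminescence measured ATXN2-luciferase expression after a fluorogenic Gly-Phe-AFC viability readout (25 uM final).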
HepG2 viability: counter-screen for TGF-b inhibitors: cytotoxicity in HepG2 cells; HepG2 CAGA-GFP viability, ATP luminescence, 18 h; Potency, µM (top dose mostly 46.1 µM), usual class: cytotoxic; 0.76% of 410,000 active; AID 588856
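CellTiter-Glo luminescence gave cytotoxicity after 18 hours at 37 degrees C. The cells were HepG2 CAGA-GFP in 1% FBS DMEM, stimulated with 500 pg/mL TGF-beta after compound addition. %Activity was normalised to no-cell wells (complete cell-killing) and DMSO (no toxicity), and curves were fitted and classified.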
TDP1 cell CPT: DT40-hTDP1 cell growth loss with CPT; chicken DT40 Tdp1-/-;hTDP1 cells + 20 nM CPT, ATP luminescence, 48 h; Potency, µM (highest dose often 46.2 µM), actives largely listed as inhibitors; 12% of 420,000 active; AID 686979; note: nearly all actives have a fitted effect of over 55% in size
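Cell growth measured by CellTiter-Glo luminescence after a minimum 48 h, 37 C compound exposure with 20 nM CPT in Tdp1-knockout DT40 cells stably expressing hTDP1, seeded 400/well; qHTS titration format.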
TGFb SMAD3 inh: TGF-b pathway inhibition. 1.2% of 410,000 active. AID 588855. HepG2 CAGA-GFP TGF-b/SMAD3 reporter, GFP fluorescence, 18 h; TGF-beta stimulated, 500 pg/mL final. Potency, µM (highest dose often 46.1 µM), actives largely listed as inhibitors; note: nearly all actives have a fitted effect of over 65% in size
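Per well, imaged GFP fluorescence of HEPG2 CAGA-GFP cells gives the signal; cells get compound, then TGF-beta (500 pg/mL final), 18 h at 37 degrees C; %Activity versus -TGF-beta and +DMSO controls.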
DT40 TDP1 no CPT: qHTS for Inhibitors of human tyrosyl-DNA phosphodiesterase 1 (TDP1): qHTS in cells in absence of CPT. Potency, µM (top dose mostly 46.2 µM), hits mostly inhibitors. DT40 Tdp1-/- hTDP1 cells, no CPT, ATP luminescence, 48 h. AID 686978, 2013. 15% of 420,000 active; note: nearly all actives have a fitted effect of over 55% in size
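Luminescent ATP content (CellTiter-Glo) served as the growth readout. Knockout chicken DT40 cells expressing human TDP1 were exposed to compounds without camptothecin for a minimum 48 hr at 37 °C.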
S2 tox: cell viability loss in ATXN counter-screen | Potency, µM (titrated, usually from 56.7 µM), hits mostly cytotoxic | AID 651635 | S2 cells (HEK-293 line with an ATXN2-luciferase reporter) viability, CellTiter-Fluor protease fluorescence, 24 h | 0.49% of 400,000 active; note: nearly all actives have a fitted effect of over 40% in size
Each line names hits and unclear results; the compound was inactive in the other large screens. Sampled rows, rich in hits. Any-hit rate of the full collection: about 17%. Calls come from the whole dose curve; as a rule, active = well fitted curve in the direction sought with a large enough effect; inconclusive = small, poorly fitted or top-dose-only effect, or another doubt; inactive = no such curve, though single readings can be large; an effect the other way counts as inactive or inconclusive.

O=C(CCNC(=O)c1ccco1)Nc1ccc(OC(F)(F)F)cc1	none
CC(=O)c1ccc(C(=O)N(CCCN(C)C)c2nc3c(C)c(C)ccc3s2)cc1	TDP1 cell CPT 18µM, TGFb SMAD3 inh inconclusive, DT40 TDP1 no CPT 23µM
CCc1ccc(CN(C)C(=O)c2ccc3c(c2)OCCO3)cc1	none
CCn1cc2nc(SCc3ccc(C)cc3)n(CCc3ccccc3)c(=O)c2n1	ATXN2 expr inh inconclusive, TDP1 cell CPT inconclusive, DT40 TDP1 no CPT inconclusive
Cc1c(NC(=O)C(C)OC(=O)/C=C/c2ccccc2)c(=O)n(-c2ccccc2)n1C (stereo not drawn)	none
COCc1ccc(CN2Cc3cc(Cl)ccc3OC(C)C2)o1 (stereo not drawn)	none (no result: ATXN2 expr inh, HepG2 viability, TGFb SMAD3 inh)
Cc1ccccc1NC(=O)CN(c1ccc(Cl)cc1Cl)S(=O)(=O)c1ccccc1	TDP1 cell CPT 18µM, TGFb SMAD3 inh inconclusive, DT40 TDP1 no CPT inconclusive, S2 tox inconclusive
CCCCNC(=O)/C(C#N)=C/c1ccc(-c2ccc(S(=O)(=O)N3CCOCC3)cc2)o1	TDP1 cell CPT 7.3µM, DT40 TDP1 no CPT 10µM
CN(C)c1cc[n+](CC(=O)Nc2cc(C(F)(F)F)ccc2Cl)cc1	TDP1 cell CPT 16µM, DT40 TDP1 no CPT 8.2µM
CCCCN(C)CCCNC(=O)Cn1ncc2c3ccccc3n(Cc3cc(C)ccc3C)c2c1=O	TDP1 cell CPT 2.6µM, TGFb SMAD3 inh inconclusive, DT40 TDP1 no CPT 2.9µM (no result: ATXN2 expr inh, S2 tox)
CCC(=O)N1CCc2cc(Br)cc(S(=O)(=O)CCC(=O)NCCc3cccc(C)c3)c21	TDP1 cell CPT 16.4µM, DT40 TDP1 no CPT 23.1µM (no result: ATXN2 expr inh, S2 tox)
O=C(NCC(c1ccco1)N1CCc2ccccc2C1)c1ccc(Br)cc1 (stereo not drawn)	TDP1 cell CPT inconclusive, DT40 TDP1 no CPT 23µM
O=C1C=C(Nc2ccc(F)cc2)c2ccccc2C1=O	ATXN2 expr inh inconclusive, HepG2 viability 4.5µM, TDP1 cell CPT 7.3µM, TGFb SMAD3 inh 4µM, DT40 TDP1 no CPT 9.2µM
COc1cc(OC)c(/C=C/c2ccc3ccccc3[n+]2C)c(OC)c1	TDP1 cell CPT 0.1µM, DT40 TDP1 no CPT 0.1µM (no result: ATXN2 expr inh, S2 tox)
COc1ccc(CNC(=O)C2=CCN(S(=O)(=O)c3ccc(C)cc3)CC2)cc1	none
CCC(=O)N1N=C(c2ccccc2)CC1c1ccccc1 (stereo not drawn)	none
Cc1sc(N/N=C/c2cccnc2)nc1-c1ccccc1	DT40 TDP1 no CPT inconclusive
CC1(Oc2ccc(-n3ccnc3)cc2)CCN(Cc2cccn2-c2nccs2)C1 (stereo not drawn)	TDP1 cell CPT 29µM, DT40 TDP1 no CPT 18µM, S2 tox inconclusive
CN(Cc1ccccc1)S(=O)(=O)c1ccc(C(=O)Nc2nnc(C3CC3)o2)cc1	TDP1 cell CPT 15µM, DT40 TDP1 no CPT 21µM
CN(c1ccccc1)S(=O)(=O)c1ccc(Cl)c(C(=O)OCC(=O)c2c(N)n(C)c(=O)n(C)c2=O)c1	TDP1 cell CPT 23µM, TGFb SMAD3 inh inconclusive, DT40 TDP1 no CPT inconclusive
Cn1nc(C(=O)Nc2ccccc2N2CCCC2)c2ccccc2c1=O	TDP1 cell CPT inconclusive, DT40 TDP1 no CPT inconclusive
O=P(c1ccccc1)(c1ccccc1)c1ccccc1C(Br)Br	DT40 TDP1 no CPT inconclusive (no result: ATXN2 expr inh)
NC1=NC[C@H](c2ccccc2)N1CC1CCCCC1	TDP1 cell CPT 13µM, DT40 TDP1 no CPT 16.4µM
Cc1ccc(S(=O)(=O)N2C[C@@H]3[C@H]4CC[C@H](C4)[C@@H]3[C@@H](C)[C@@H]2c2ccn([Si](C(C)C)(C(C)C)C(C)C)c2)cc1	TDP1 cell CPT inconclusive, DT40 TDP1 no CPT 23µM
CC(=O)c1c(C(C)=O)c(C)n(-c2nc(-c3ccccc3)c(C)s2)c1C	TDP1 cell CPT inconclusive, TGFb SMAD3 inh inconclusive, DT40 TDP1 no CPT 13µM, S2 tox inconclusive
